{"source": "ChEMBL document CHEMBL1201862", "about": "“PubChem BioAssay data set” (2004)", "note": "In all, about 400,000 compounds went through this assay and about 2,100 (0.53%) were called active. Another 14% or so got no clear call; they are omitted. The rule behind the calls is not given here. Many of the other results were omitted from the sample, so actives are more common in it than they were."}
{"molecular_target": "Ataxin-2 (Homo sapiens) (UniProt Q99700)", "sequence (Q99700 whole entry)": "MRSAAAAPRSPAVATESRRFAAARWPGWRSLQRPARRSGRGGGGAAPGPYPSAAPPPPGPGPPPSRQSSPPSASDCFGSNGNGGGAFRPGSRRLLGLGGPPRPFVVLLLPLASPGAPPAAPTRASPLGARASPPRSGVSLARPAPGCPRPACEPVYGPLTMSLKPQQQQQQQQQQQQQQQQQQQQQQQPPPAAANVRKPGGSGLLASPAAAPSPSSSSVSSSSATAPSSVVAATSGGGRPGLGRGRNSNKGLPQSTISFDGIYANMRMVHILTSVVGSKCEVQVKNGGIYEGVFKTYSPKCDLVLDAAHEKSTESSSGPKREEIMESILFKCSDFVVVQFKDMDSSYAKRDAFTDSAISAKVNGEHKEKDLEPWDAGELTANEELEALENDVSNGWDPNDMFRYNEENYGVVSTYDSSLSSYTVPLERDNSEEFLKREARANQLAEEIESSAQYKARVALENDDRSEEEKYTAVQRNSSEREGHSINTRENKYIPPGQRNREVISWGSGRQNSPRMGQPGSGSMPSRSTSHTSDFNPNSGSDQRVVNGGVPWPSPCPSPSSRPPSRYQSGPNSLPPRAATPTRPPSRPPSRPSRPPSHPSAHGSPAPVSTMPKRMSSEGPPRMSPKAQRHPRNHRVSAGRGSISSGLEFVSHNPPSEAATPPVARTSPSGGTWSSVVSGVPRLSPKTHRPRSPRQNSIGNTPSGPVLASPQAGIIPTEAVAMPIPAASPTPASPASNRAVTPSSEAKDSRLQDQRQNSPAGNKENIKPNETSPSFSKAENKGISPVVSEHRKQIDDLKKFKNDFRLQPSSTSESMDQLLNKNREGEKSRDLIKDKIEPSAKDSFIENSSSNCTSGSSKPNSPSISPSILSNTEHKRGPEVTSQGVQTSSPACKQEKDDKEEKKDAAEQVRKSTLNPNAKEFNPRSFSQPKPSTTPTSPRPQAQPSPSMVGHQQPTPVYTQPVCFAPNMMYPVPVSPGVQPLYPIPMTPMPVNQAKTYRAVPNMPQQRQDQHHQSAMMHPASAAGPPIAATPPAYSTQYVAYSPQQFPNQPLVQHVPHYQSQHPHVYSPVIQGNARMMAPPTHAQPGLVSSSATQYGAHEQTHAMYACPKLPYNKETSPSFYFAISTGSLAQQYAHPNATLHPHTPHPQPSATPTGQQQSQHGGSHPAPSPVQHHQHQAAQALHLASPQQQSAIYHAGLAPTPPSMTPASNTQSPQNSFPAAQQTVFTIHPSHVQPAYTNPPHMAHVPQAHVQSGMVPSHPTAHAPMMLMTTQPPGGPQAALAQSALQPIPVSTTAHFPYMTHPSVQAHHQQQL", "assay": "qHTS for Inhibitors of ATXN expression.", "type": "functional"}
{"smiles": "CCOC(=O)c1sc(-c2ccc(C(F)(F)F)cc2)nc1O", "Potency": "inactive"}
{"smiles": "COc1ccc(-n2cc(C(=O)c3cc(Cl)ccc3O)cc(C#N)c2=O)cc1", "Potency": "inactive"}
{"smiles": "COc1ccc(N2C(c3ccsc3)=Cc3cc4c(cc3C2c2c[nH]c3ccccc23)OCO4)cc1", "note": "(stereo not given)", "Potency": "28.2 µM (active)"}
{"smiles": "COCc1cc(C)nc2oc(C(=O)c3ccccc3)c(N)c12", "Potency": "inactive"}
{"smiles": "CC(C)CCN1C(=O)c2cccc3c(N)ccc(c23)C1=O", "Potency": "inactive"}
{"smiles": "Cc1cccc(OCCn2c(NC(=O)c3ccco3)nc3ccccc32)c1", "Potency": "39.8 µM (active)"}
{"smiles": "CC12CCC(C1)C(C)(C)C2NS(=O)(=O)c1ccc(F)cc1", "note": "(stereo not given)", "Potency": "inactive"}
{"smiles": "CCN1C(=O)c2cccc3c(S(=O)(=O)N4CCC(C)CC4)ccc1c23", "Potency": "inactive"}
{"smiles": "CC(=O)c1cccc(NC(=O)c2ccccc2-c2ccccc2C(=O)O)c1", "Potency": "inactive"}
{"smiles": "COc1ccc2oc(=O)c(C(=O)NC3CCCCCC3)cc2c1", "Potency": "inactive"}
{"smiles": "COc1ccc(OC(C)C(=O)N(C)Cc2nc(-c3ccc(C)cc3)no2)cc1", "note": "(stereo not given)", "Potency": "inactive"}
{"smiles": "O/N=C/c1cc2ccccc2n1Cc1ccccc1F", "Potency": "inactive"}
{"smiles": "CCCN(CC1CC1)C(=S)NC(=O)c1ccccc1C", "Potency": "inactive"}
{"smiles": "COc1ccc(CCC(=O)OCC(=O)Nc2c(C)n(C)n(-c3ccccc3)c2=O)cc1", "Potency": "inactive"}
{"smiles": "COCCN1C=C(C(=O)OC)C(c2ccc(Cl)cc2)C(C(=O)OC)=C1", "Potency": "inactive"}
{"smiles": "C=CCn1c(SCc2cccc(F)c2)nc2cc(C(=O)N3CCC(C(N)=O)CC3)ccc2c1=O", "Potency": "inactive"}
{"smiles": "CN(CC(=O)Nc1ccc(Cl)cc1)CC(=O)N1CCc2ccccc21", "Potency": "inactive"}
{"smiles": "CC1CCCCN1CCCNC(=O)c1[nH]c2ccccc2c1Sc1ccc(Cl)cc1", "note": "(stereo not given)", "Potency": "39.8 µM (active)"}
{"smiles": "COc1ccccc1[C@@H]1C(c2cccc(C)c2)=NN(c2ccccc2)[C@H]1C(=O)N1CCOC1=O", "Potency": "inactive"}
{"smiles": "CN(C)C(=O)CCc1ccc2c3c([nH]c2c1)[C@]1(C)[C@@H](C(=O)N2CCCCC2)C[C@H](CC(=O)NCC24C[C@H]5C[C@@H](C2)C[C@@H](C4)C5)C(=O)N1CC3", "Potency": "39.8 µM (active)"}
{"smiles": "COc1ccc(OC(C)C(=O)N(C)Cc2nc(-c3ccccc3)no2)cc1", "note": "(stereo not given)", "Potency": "inactive"}
{"smiles": "COC(=O)c1ccc(NCc2c(O)ccc(O)c2Br)cc1Cl", "Potency": "28.2 µM (active)"}
{"smiles": "CCc1cc2c(-c3ccccc3)cc(=O)oc2c2c1OCN(Cc1ccc(C)cc1)C2", "Potency": "inactive"}
{"smiles": "Cc1ccc(Nc2cc(C)c(O)c(C)c2)cc1", "Potency": "inactive"}
{"smiles": "Cc1c(CCOC(=O)C23CC4CC(CC(C4)C2)C3)sc[n+]1CC#N", "Potency": "31.6 µM (active)"}
{"smiles": "Cc1nc2nc(-c3ccccc3)cn2nc1C", "Potency": "inactive"}
{"smiles": "COc1ccc(OC)c2sc(NC(=O)c3ccc(Cl)s3)nc12", "Potency": "inactive"}
{"smiles": "CC(C)CNC(=O)COC(=O)c1c2c(nc3ccccc13)/C(=C\\c1cccs1)CC2", "Potency": "inactive"}
{"smiles": "Cc1cccn2c(Nc3ccc4c(c3)OCCO4)c(-c3ccc(Br)o3)nc12", "Potency": "39.8 µM (active)"}
{"smiles": "N#C/C(=C\\c1ccncc1)c1nc2c(s1)CCCC2", "Potency": "inactive"}
{"smiles": "Cc1cnc(NC(=O)CSc2nnc3ncccn23)s1", "Potency": "inactive"}
{"smiles": "Cc1ccc(S(=O)(=O)c2ccc([N+](=O)[O-])cn2)cc1", "Potency": "39.8 µM (active)"}
{"smiles": "Nc1nc(O)cc(N=Nc2ccc(O)cc2)n1", "Potency": "17.8 µM (active)"}
{"smiles": "O=C(Oc1cc2oc(=O)cc(-c3ccccc3)c2cc1Cl)C1CCCCC1", "Potency": "inactive"}
{"smiles": "CC(C)OCCCn1/c(=N/C(=O)c2cccs2)c(C#N)cc2c(=O)n3ccccc3nc21", "Potency": "inactive"}
{"smiles": "FC(F)Sc1ccc(NC(=S)N2CCN(c3ccccn3)CC2)cc1", "Potency": "inactive"}
{"smiles": "CC(C)(C)OC(=O)NCCc1nnc(S(=O)(=O)Cc2ccc(Cl)cc2Cl)o1", "Potency": "17.8 µM (active)"}
{"smiles": "O=C(Cc1cc(=O)oc2cc(O)ccc12)NCC1CCC(C(=O)O)CC1", "note": "(stereo not given)", "Potency": "inactive"}
{"smiles": "C/C(=N\\NC(=O)c1cc2ccccc2cc1O)c1cccs1", "Potency": "inactive"}
{"smiles": "O=C(Nc1ccc(S(=O)(=O)Nc2cnc3ccccc3n2)cc1)c1ccc([N+](=O)[O-])cc1Cl", "Potency": "inactive"}
{"smiles": "Cc1ccc(C(C)(C)C)cc1S(=O)(=O)N1CC(=O)Nc2ccccc21", "Potency": "inactive"}
{"smiles": "O=C(CNC(=S)N(CCCN1CCOCC1)Cc1cccs1)NCc1ccccc1", "Potency": "inactive"}
{"smiles": "COC(C(=O)N/N=C(\\C)CC(=O)Nc1ccc(N(C)C)cc1)c1ccccc1", "note": "(stereo not given)", "Potency": "31.6 µM (active)"}
{"smiles": "CN1C(=O)c2cccc3c(N(C)C)ccc(c23)C1=O", "Potency": "inactive"}
{"smiles": "CCCCN(CCCC)CC(O)Cn1cc(/C=C/C(=O)c2ccccc2)c2ccccc21", "note": "(stereo not given)", "Potency": "inactive"}
{"smiles": "O=[N+]([O-])c1ccc(C2(O)C[N+](c3ccccc3)=C3SCCN32)cc1", "note": "(stereo not given)", "Potency": "inactive"}
{"smiles": "COCc1cc(C)nc2sc(C(=O)Nc3nccs3)c(N)c12", "Potency": "inactive"}
{"smiles": "CCC1Cc2c(nc(N)c3c(N)nc(N4CCOCC4)c(C#N)c23)O1", "note": "(stereo not given)", "Potency": "inactive"}
{"smiles": "CCC1CCCCN1Cc1nc2c(c(=O)n(C)c(=O)n2C)n1CCCc1ccccc1", "note": "(stereo not given)", "Potency": "inactive"}
{"smiles": "COc1ccccc1Oc1ccc(N/C=C/C(=O)c2ccco2)cc1", "Potency": "inactive"}
{"smiles": "CCCCCOc1ccc(CSC2=NCCN2)cc1[N+](=O)[O-]", "Potency": "35.5 µM (active)"}
{"smiles": "O=C1CSc2ccc(S(=O)(=O)NCc3ccc(F)cc3)cc2N1", "Potency": "inactive"}
{"smiles": "CCOCCCn1c(=N)c(C(=O)NC2CCCCC2)cc2c(=O)n3ccccc3nc21", "Potency": "inactive"}
{"smiles": "COc1ccc(-c2cc(NC=O)c3ncc(-c4cnn(C)c4)n3c2)cc1", "Potency": "inactive"}
{"smiles": "O=S1(=O)C=C(Sc2nnc(-c3ccccc3)o2)c2ccccc21", "Potency": "11.2 µM (active)"}
{"smiles": "Cn1c(=O)c2c(nc(NCc3ccccc3)n2Cc2ccc(Cl)c(Cl)c2)n(C)c1=O", "Potency": "35.5 µM (active)"}
{"smiles": "COc1ccccc1CN1CCc2c([nH]c3ccccc23)C1", "Potency": "inactive"}
{"smiles": "CC(C)c1ccc(NC(=O)Nc2nc(C(C)N)cs2)cc1", "note": "(stereo not given)", "Potency": "35.5 µM (active)"}
{"smiles": "CCN(CC)c1ccc(C(=O)OCC(=O)N(C(C)C)C(C)C)cc1", "Potency": "inactive"}
{"smiles": "CC(=O)Nc1ccc(C2=NN(c3ccccc3)C(c3ccccc3)C2)cc1", "note": "(stereo not given)", "Potency": "inactive"}
{"smiles": "CCOC(=O)C1=NN(C(=O)c2ccc(OC)cc2)C(O)(c2ccc(Cl)cc2)C1", "note": "(stereo not given)", "Potency": "inactive"}
{"smiles": "Cc1ccc(NC(=O)Cn2sc3ccccc3c2=O)cc1", "Potency": "25.1 µM (active)"}
{"smiles": "CN(C)S(=O)(=O)c1ccc(Cl)c(NC(=O)COC(=O)CNS(=O)(=O)c2c(F)cccc2F)c1", "Potency": "inactive"}
{"smiles": "Cc1ccc(CN2C(=O)CCC2C(=O)N2CCN(c3ccccc3)CC2)cc1", "note": "(stereo not given)", "Potency": "inactive"}
{"smiles": "Cc1ccc(S(=O)(=O)c2cc3ccccc3nc2N)cc1", "Potency": "inactive"}
{"smiles": "Cc1ccc(Nc2c(-c3ccsc3)nc3cccc(C)n23)cc1", "Potency": "25.1 µM (active)"}
{"smiles": "N#Cc1cc2c(=O)n3ccccc3nc2n(-c2ccc(Cl)cc2)c1=O", "Potency": "inactive"}
{"smiles": "CCC(=O)Nc1cc2nc(O)cc(C)c2cc1C", "Potency": "inactive"}
{"smiles": "O=C(NCc1ccc(F)cc1)c1cccc2c1C(=O)c1ccc(N3CCC(Cc4ccccc4)CC3)cc1S2(=O)=O", "Potency": "inactive"}
{"smiles": "CCOC(=O)C(C)(C)N(Cc1cccc(C)c1)S(=O)(=O)c1ccc(Cl)c([N+](=O)[O-])c1", "Potency": "39.8 µM (active)"}
{"smiles": "CC(C)Cc1cc(C(=O)N2CCC(N3CCC(C(=O)N4CCCC4)CC3)CC2)[nH]n1", "Potency": "inactive"}
{"smiles": "Cc1cccn2c(=O)c3cc(S(=O)(=O)c4ccccc4)c(=N)n(Cc4ccco4)c3nc12", "Potency": "inactive"}
{"smiles": "COCCN1C(=O)c2[nH]nc(-c3cc(C)ccc3O)c2C1c1ccc(C(C)C)cc1", "note": "(stereo not given)", "Potency": "39.8 µM (active)"}
{"smiles": "Cc1cc(C)c2c(N)c(C(=O)c3ccccc3)sc2n1", "Potency": "inactive"}
{"smiles": "COC(=O)C1=C(C)N(Cc2ccccc2)C(NCc2cc(OC)c(OC)c(OC)c2)=N[C@H]1c1ccc(Br)cc1", "Potency": "35.5 µM (active)"}
{"smiles": "Cc1noc2ncnc(N3CCCC(C(=O)Nc4cccc(C(F)(F)F)c4)C3)c12", "note": "(stereo not given)", "Potency": "31.6 µM (active)"}
{"smiles": "CCC(C)n1c(=N)c(C(=O)NCc2ccccc2)cc2c(=O)n3cc(C)ccc3nc21", "note": "(stereo not given)", "Potency": "inactive"}
{"smiles": "O=C1CC(c2cccc(Br)c2)C2=C(COC2=O)N1", "note": "(stereo not given)", "Potency": "inactive"}
{"smiles": "Cc1c(Cl)cccc1N/C(SCC(=O)N1CCCCCC1)=C(/C#N)c1nc2ccccc2s1", "Potency": "25.1 µM (active)"}
{"smiles": "COc1cc(/C=C(\\C#N)c2nc3ccccc3s2)ccc1OCC(=O)Nc1ccccc1", "Potency": "inactive"}
{"smiles": "COc1ccc(/N=c2\\oc3ccc(OC)cc3cc2-c2nc3ccccc3[nH]2)cc1", "Potency": "31.6 µM (active)"}
{"smiles": "Cc1ccc(CC2(C)C(=O)Nc3ccc(OC(F)(F)F)cc32)cc1", "note": "(stereo not given)", "Potency": "39.8 µM (active)"}
{"smiles": "C=CCn1c(SCCN2C(=O)c3ccccc3C2=O)nc2scc(-c3ccc(F)cc3)c2c1=O", "Potency": "inactive"}
{"smiles": "COc1cccc(/C=C/c2nc(C#N)c(N3CCC(C(N)=O)CC3)o2)c1", "Potency": "inactive"}
{"smiles": "COC(=O)CS(=O)(=O)c1nnc([C@H](Cc2ccccc2)NC(=O)OC(C)(C)C)o1", "Potency": "39.8 µM (active)"}
{"smiles": "COCC(=O)N1CCC(n2nccc2NC(=O)CCOc2ccccc2)CC1", "Potency": "inactive"}
{"smiles": "Cc1ccc(O)c(NC(=S)NC(=O)c2ccc(-c3ccc(Cl)cc3)o2)c1", "Potency": "22.4 µM (active)"}
{"smiles": "Cc1cccc(C)c1N=C(S)NCCc1ccc(O)c(O)c1", "Potency": "inactive"}
{"smiles": "COc1cc2c(cc1OC)C(c1ccccc1)N(C(=O)CCl)CC2", "note": "(stereo not given)", "Potency": "25.1 µM (active)"}
{"smiles": "CC1CCCCC1NC(=O)c1cc2c(=O)n3ccccc3nc2n1C", "note": "(stereo not given)", "Potency": "inactive"}
{"smiles": "O=c1c(O)c(-c2cccs2)oc2ccccc12", "Potency": "inactive"}
{"smiles": "CC(=O)Nc1ccc(C(=O)Nc2ccncc2)cc1", "Potency": "inactive"}
{"smiles": "Cc1ccc(-n2ncc(C(=O)NCCN3CCc4ccccc4C3)c2C2CCN(C(=O)OC(C)(C)C)CC2)c(C)c1", "Potency": "20 µM (active)"}
{"smiles": "CN1CCc2c(sc(NC(=O)c3ccc(S(=O)(=O)N4CCCCCC4)cc3)c2C(N)=O)C1", "Potency": "inactive"}
{"smiles": "CCn1c(C(C)NC(C)=O)nc2ccccc21", "note": "(stereo not given)", "Potency": "inactive"}
{"smiles": "COc1ccc(CN2CCCC(N3CCN(c4cccc(Cl)c4)CC3)C2)cc1OC", "note": "(stereo not given)", "Potency": "inactive"}
{"smiles": "COCc1cc(C)nc2sc(C(=O)Nc3ccccc3Br)c(N)c12", "Potency": "inactive"}
{"smiles": "CC(C)(C)c1ccc(OCC(=O)Nc2ccc3c4c(cccc24)C(=O)NC3=O)cc1", "Potency": "inactive"}
{"smiles": "CN1C(=O)c2cccc3c(S(=O)(=O)N(C)C)ccc1c23", "Potency": "inactive"}
{"smiles": "CCOC(=O)c1c(C)[nH]c2c1-c1ccccc1C(=O)C2=O", "Potency": "2.82 µM (active)"}
